Source: PubChem BioAssay (EPA / NIEHS)
Where “and” joins values, the source holds several entries; their conditions need not be identical. Equal entries are not always repeated. Records with an inconclusive call do not appear. The source holds several records for some structures; these can differ, active in one and inactive in another. Calls of active or inactive are those of the source. The calls were made as follows: active = hit-call score of the fitted dose curve at least 0.9, where 1 is the maximum; inconclusive = response in the unintended direction; inactive = score below 0.9.

What follows are compounds tested against Nuclear receptor subfamily 1 group I member 2 (Homo sapiens) (UniProt O75469) (assay: NVS_NR_hPXR: NovaScreen (NVS) Nuclear Receptor Binding Assay for human Pregnane X Receptor (PXR) (AID 2283365);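 also: a drop in FRET signal versus DMSO baseline means the compound binds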).
Protocol: NVS_NR_hPXR is a biochemical, single-readout assay that uses extracted gene-proteins in a cell-free assay. Measurements were taken 2 hours after chemical dosing in a 384-well plate.NVS_NR_hPXR is one of one assay component(s) measured or calculated from the NVS_NR_hPXR assay. It is designed to make measurements of fluorescent resonance energy transfer, a form of binding reporter, as detected with fluorescent resonance energy transfer signals by Time-Resolved Fluorescence Resonance Energy Transfer (TR-FRET) technology.Data from the assay component NVS_NR_hPXR was analyzed into 1 assay endpoint. This assay endpoint, NVS_NR_hPXR, was analyzed in the positive analysis fitting direction relative to DMSO as the negative control and baseline of activity. Using a type of binding reporter, loss-of-signal activity can be used to understand changes in the binding as they relate to the gene NR1I2. Furthermore, this assay endpoint can be referred to as a primary readout, because the performed assay has only produced 1 assay endpoint. To generalize the intended target to other relatable targets, this assay endpoint is annotated to the nuclear receptor intended target family, where the subfamily is non-steroidal.
Binding assays used specific radioligands (tritiated, iodinated) with non-radioactive competitive displacement ligands in agonist or antagonist protocols (as indicated) and various reference compounds and inhibitors to titrate specific binding to receptors and transporters. Most enzyme assays (CYPs, kinases, phosphatases, proteases, HDACs) used recombinant protein and specific substrates (fluorescence mostly, some colorimetric and radioactive) and inhibitors, followed by a biochemical separation of substrate and product. All assays for the biochemical HTS were initially run in duplicate at a single concentration (10 uM for CYP450 assays and 25 uM for all others). […] Each assay was run with positive and negative controls, and concurrent controls on every plate. The follow-up (secondary) screen tested active chemical-pairs in concentration series, as well as a few additional assays not tested in the primary screen, some selected negative inactives, and several cases re-run in the concentration series for confirmatory purposes.

Sequence of Nuclear receptor subfamily 1 group I member 2 (Homo sapiens) (O75469 whole entry, looked up): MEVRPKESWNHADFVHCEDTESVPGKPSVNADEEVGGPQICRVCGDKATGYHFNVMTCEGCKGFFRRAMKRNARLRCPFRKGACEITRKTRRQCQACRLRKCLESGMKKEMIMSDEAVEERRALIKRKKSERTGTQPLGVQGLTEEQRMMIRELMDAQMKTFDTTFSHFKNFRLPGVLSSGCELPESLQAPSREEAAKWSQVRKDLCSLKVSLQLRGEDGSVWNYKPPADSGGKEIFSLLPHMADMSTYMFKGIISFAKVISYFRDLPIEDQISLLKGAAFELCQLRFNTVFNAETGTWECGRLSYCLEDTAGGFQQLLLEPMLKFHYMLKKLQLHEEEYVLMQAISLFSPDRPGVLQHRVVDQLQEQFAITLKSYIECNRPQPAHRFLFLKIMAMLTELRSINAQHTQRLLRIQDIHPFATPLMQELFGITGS

Question: How did the outcome turn out when CCC(=O)O[C@H]1CC[C@H]2[C@@H]3CCC4=CC(=O)CC[C@]4(C)[C@H]3CC[C@]12C was run?
Answer: Its outcome is “inactive”.

Question: Which outcome does the source give for Clc1ccc(C(c2ccccc2Cl)C(Cl)(Cl)Cl)cc1 (centres undefined) here?
Answer: Its outcome is “inactive”.

Question: How did the outcome turn out when CC1=C2C[C@H]3[C@@H](CC=C4C[C@@H](O)CC[C@@]43C)[C@@H]2CC[C@]12O[C@@H]1C[C@H](C)CN[C@H]1[C@H]2C was run?
Answer: The outcome was “inactive”.

Question: With CCC(C)(c1ccc(O)cc1)c1ccc(O)cc1 as the compound, how does the AC50 read?
Answer: The AC50 was 16.7 µM (active) and 11.4 µM (active) and 9.16 µM (active).

Question: For Oc1ccc(C(c2ccc(O)cc2)(C(F)(F)F)C(F)(F)F)cc1, which outcome is on record?
Answer: Its outcome is “inactive”.

Question: C[C@]12CCC(=O)C=C1CC[C@@H]1[C@@H]2CC[C@@]2(C)[C@H]1CC[C@]2(C)O was tested. Which outcome did it give?
Answer: The outcome was “inactive”.

Question: What about the AC50 of the same compound?
Answer: The AC50 was 9 µM (active) and 8.26 µM (active).

Question: For CC(C)(O)C(=O)Nc1ccc([N+](=O)[O-])c(C(F)(F)F)c1, which outcome is on record?
Answer: Its outcome is “inactive”.

Question: With Cc1cc(-c2ccc(N)c(C)c2)ccc1N as the compound, how does the outcome read?
Answer: The outcome was “inactive”.

Question: With OCC(O)CO as the compound, how does the AC50 read?
Answer: The AC50 was 5.1 µM (active).

Question: Which results are given for CC(C)(c1ccccc1)c1ccc(O)cc1?
Answer: outcome: inactive; AC50: 12.7 µM (active) and 25 µM (active)

Question: For O=C(O)C(F)(F)C(F)(F)C(F)(F)C(F)(F)C(F)(F)C(F)(F)C(F)(F)C(F)(F)C(F)(F)F, which AC50 is on record?
Answer: Its AC50 is 25 µM (active).

Question: With C[C@]12CCC(=O)C=C1CC[C@@H]1[C@@H]2CC[C@]2(C)C(=O)CC[C@@H]12 as the compound, how does the outcome read?
Answer: Its outcome is “inactive”.
